Structures are written as SMILES. About 5,700 (2.6%) of roughly 220,000 compounds were called active. Inconclusive results (about 18%) are left out. The call rests on the fitted dose curve; in most records, active means well fitted inhibition curve with a large enough effect; inconclusive means small, poorly fitted or top-dose-only effect; inactive means no such curve, though single readings can be large or run the other way. What follows is part of a selection rich in actives, with near analogues and random picks from the rest. Where a call stands in place of a potency, no number is given.
Potency means the concentration at half of the fitted maximal effect.

This assay deals with Lysine-specific demethylase 5B (Homo sapiens) (UniProt Q9UGL1). Nature of the assay: Primary screen for KDM5B Histone Demethylases FDH-coupled qHTS. Further: nearly all actives have a fitted effect of over 70% in size. The note with it: FDH-coupled NADH fluorescence (FDH is formaldehyde dehydrogenase); series mostly up to 57.7 µM. The source says: Assay Submitter (PI): Qin Yan, Ph.D. (Yale University) and Xiaodong Cheng, Ph.D. (MD Anderson) This project was funded as part of the NCI NEXT Program and Chemical Biology Consortium (CBC) The histone demethylases, KDM5A and KDM5B catalyze the demethylation of lysine 4 on histone H3 (H3K4me3/2). They are overexpressed in a variety of cancers and have been implicated in cancer cell growth, metastasis, drug resistance, and tumor growth. KDM5A is amplified and overexpressed in breast and gastric cancer; and is translocated in leukemia. While KDM5B is highly expressed in human mammary tumors and breast cancer cell lines, but not in normal adult breast tissue. Moreover, knockdown of KDM5B leads to upregulation of tumor suppressor genes, including BRCA1. The goal of this project is to employ qHTS to identify selective small molecule inhibitors of KDM5A/B demethylase activity to better understand the role of KDM5 in cancer and to develop novel therapies. We employed an FDH-coupled assay previously reported by Sakurai et al. to monitor in vitro KDM5 demethylase activity. Compounds showing dose response inhibition are re-acquired, validated, and tested for non-specific interference with the formaldehyde dehydrogenase (FDH) counterscreen. True inhibitors are validated using an AlphaLisa secondary screen, which employs an H3K4(me2-1)-specific antibody to monitor demethylation of a biotin-tagged H3K4(me3) peptide substrate. Inhibitors are profiled against KDM4A and KDM6A AlphaLisa counterscreens to determine level of demethylase specificity; and against the TruHits counterscreen to eliminate non-specific inhibitory activity on the AlphaLISA detection method. Selective inhibitors identified from the primary and secondary screening are tested in cells using immunofluorescence to monitor global H3K4 tri-methylation as a measure of KDM5A/B inhibition. Early Translation Branch (ETB) National Center for Advancing Translational Sciences (NCATS), Rockville, MD National Institute of Health (NIH), Bethesda, Maryland [1] Sakurai, M et al. A miniaturized screen for inhibitors of Jumonji histone demethylases. Mol Biosyst. 2010 Feb;6(2):357-64. doi: 10.1039/b912993f. Epub 2009 Oct 8.
Lysine-specific demethylase 5B (Homo sapiens), sequence (Q9UGL1 whole entry, looked up): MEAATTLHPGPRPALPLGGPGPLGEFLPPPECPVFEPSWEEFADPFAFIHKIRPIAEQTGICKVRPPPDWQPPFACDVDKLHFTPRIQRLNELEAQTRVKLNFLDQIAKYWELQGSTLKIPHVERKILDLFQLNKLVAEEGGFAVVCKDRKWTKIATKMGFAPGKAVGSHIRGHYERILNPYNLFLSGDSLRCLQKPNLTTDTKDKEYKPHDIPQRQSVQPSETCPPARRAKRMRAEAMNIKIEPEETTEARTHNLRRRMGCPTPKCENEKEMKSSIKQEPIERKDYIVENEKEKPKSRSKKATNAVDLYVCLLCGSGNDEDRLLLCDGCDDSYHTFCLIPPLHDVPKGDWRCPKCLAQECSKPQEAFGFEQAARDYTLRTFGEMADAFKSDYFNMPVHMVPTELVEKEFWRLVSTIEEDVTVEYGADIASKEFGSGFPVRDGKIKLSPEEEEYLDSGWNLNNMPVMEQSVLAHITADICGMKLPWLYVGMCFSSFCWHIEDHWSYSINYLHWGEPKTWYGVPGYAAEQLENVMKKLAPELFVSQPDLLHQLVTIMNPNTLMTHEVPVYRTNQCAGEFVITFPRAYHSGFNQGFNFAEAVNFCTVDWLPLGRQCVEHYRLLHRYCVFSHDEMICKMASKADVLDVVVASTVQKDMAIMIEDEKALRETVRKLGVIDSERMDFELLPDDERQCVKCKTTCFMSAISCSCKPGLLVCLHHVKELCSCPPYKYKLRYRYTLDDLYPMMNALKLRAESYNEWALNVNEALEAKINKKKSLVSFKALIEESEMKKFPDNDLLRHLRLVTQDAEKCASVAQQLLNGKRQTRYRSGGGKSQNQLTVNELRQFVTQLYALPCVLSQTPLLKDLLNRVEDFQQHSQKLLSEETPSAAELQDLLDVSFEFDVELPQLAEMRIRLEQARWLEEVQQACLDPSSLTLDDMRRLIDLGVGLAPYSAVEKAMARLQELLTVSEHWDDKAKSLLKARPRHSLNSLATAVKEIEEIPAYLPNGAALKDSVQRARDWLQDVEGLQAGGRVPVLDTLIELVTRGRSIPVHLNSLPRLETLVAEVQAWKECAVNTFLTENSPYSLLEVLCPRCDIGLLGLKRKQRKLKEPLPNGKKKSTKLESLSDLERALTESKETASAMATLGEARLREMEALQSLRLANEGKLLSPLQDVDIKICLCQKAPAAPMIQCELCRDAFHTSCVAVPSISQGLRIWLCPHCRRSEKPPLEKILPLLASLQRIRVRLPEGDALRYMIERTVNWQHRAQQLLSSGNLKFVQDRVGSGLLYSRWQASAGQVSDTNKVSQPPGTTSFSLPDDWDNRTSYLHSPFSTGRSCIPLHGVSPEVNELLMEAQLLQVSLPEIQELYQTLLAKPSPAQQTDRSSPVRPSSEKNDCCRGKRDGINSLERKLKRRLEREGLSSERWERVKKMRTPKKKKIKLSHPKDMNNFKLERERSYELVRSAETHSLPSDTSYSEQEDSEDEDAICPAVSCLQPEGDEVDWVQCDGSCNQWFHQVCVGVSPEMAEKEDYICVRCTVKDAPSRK
Materials: 1536-well Black, solid bottom, medium binding assay plate is purchased from Greiner Bio-one. The enzymes (KDM5B) and substrate (H3K4me3/2) are provided by the principal investigators. The buffer for this assay is composed of 50mM HEPES at pH 7.5 with 0.01% Tween-20. FDH coupled Demethylase qHTS protocol: Three microliter enzyme mix (buffer + 200nM KDM5BDeltaAP final concentration) is dispensed into the assay plate using the BioRAPTR Flying Reagent Dispenser (FRD; […]). Compound (at various final concentration) and control solution is pin transferred to the assay plate using the Kalypsys 1536-pin tool apparatus. The assay plate is incubated for 10 min at room temperature followed by addition of 1uL substrate mix (buffer + 100uM ascorbic acid, 50uM ferrous ammonium sulfate, 12.5uM H3K4Me3, 25uM a-ketoglutarate, 0.25 mM NAD+, 0.25 U/mL formaldehyde dehydrogenase using the FRD yielding a total reaction volume of 4 uL. Initial fluorescence (Read1) is detected using the PerkinElmer ViewLux plate reader equipped with 340 nm excitation and 450 nm emission filters. The final fluorescence (Read2) signal is obtained after 30 min of room temperature incubation. Delta RFU is calculated (Read2 - Read1) and is used to generated dose response curves.
As to `COc1ccc(-c2cc([C@H]3CN4CC[C@H]3C[C@@H]4COC(=O)NC(C)C)nc(C)n2)cc1`, the Potency was 28.2 µM (active).

Turning to `COc1ccccc1-c1cc([C@H]2CN3CC[C@H]2C[C@@H]3CNC(=O)c2ccco2)nc(C)n1`, the Potency is 31.6 µM (active).

In the case of `COc1ccccc1-c1cc([C@H]2CN3CC[C@H]2C[C@@H]3CNC(C)=O)n(C)n1`, the Potency result was “inactive”.

On to `O=C(Nc1ccc2n(c1=O)C[C@H]1C[C@@H]2CN(C(=O)c2ccccn2)C1)c1ccc(F)cc1`, for which the Potency result is “inactive”. Take `CC(=O)Nc1ccc(-c2ccc3n(c2=O)C[C@H]2C[C@@H]3CN(C3CCN(C)CC3)C2)cc1`: the Potency was 39.8 µM (active). The result for `CCOC(=O)c1c(C)n(Cc2ccccc2Cl)c2ccc(O)cc12` reads “inactive”; that for `COc1ccc(/C=C\[N+](=O)[O-])c(OC)c1`, “inactive”; that for `Cn1nc(-c2cccs2)cc1[C@H]1CN2CC[C@H]1C[C@@H]2CNC(=O)Nc1ccccc1`, “inactive”. The entry for `O=C(Nc1ccccc1)N1C[C@@H]2C[C@H](C1)c1c(-c3ccc(Cl)cc3)ccc(=O)n1C2` is “inactive”; for `O=C(COc1ccccc1)N1C[C@@H]2C[C@H](C1)c1c(-c3ccccc3F)ccc(=O)n1C2` it is “inactive”. The result for `COc1ccc(-c2cc([C@H]3CN4CC[C@H]3C[C@@H]4CNC(=O)C3CC3)n(C)n2)cc1OC` reads “inactive”; that for `Cc1ccc(C(=O)N2[C@H]3CC[C@@H]2c2cnc(-c4ccccc4)nc2C3)c(C)c1`, “inactive”.

For `COc1ccccc1-c1cc([C@H]2CN3CC[C@H]2C[C@@H]3CNC(=O)c2ccco2)n(C)n1`, the Potency result was “inactive”. The entry for `Cc1nc(C)c(C(=O)N2[C@H]3CC[C@@H]2c2cnc(-c4ccccc4)nc2C3)s1` is “inactive”; for `CCCS(=O)(=O)NC[C@H]1C[C@@H]2CCN1C[C@@H]2c1cc(-c2ccccc2)nc(C)n1` it is “inactive”. `Cc1nc(-c2ccc(N(C)C)cc2)cc([C@H]2CN3CC[C@H]2C[C@@H]3CNC(=O)C2CCC2)n1`: the Potency is 39.8 µM (active). The entry for `Cc1nc(-c2ccc(C(F)(F)F)cc2)cc([C@H]2CN3CC[C@H]2C[C@@H]3CNC(=O)c2ccco2)n1` is “inactive”; for `COC1CN(c2ccc(C)cc2)C12CCNCC2` (stereo not given) it is “inactive”. The figure for `Cc1ccccc1-c1ccc2n(c1=O)C[C@H]1C[C@@H]2CN(C(=O)CSCC(=O)O)C1` is 39.8 µM (active); for `CC1(C)NN1CCCCN1NC1(C)C` (stereo not given) it is “inactive”. The result for `CC(C)(C)NC(=O)NC(=O)CCl` reads “inactive”. Regarding `O=C(Nc1ccc(Cl)cc1)N1C[C@@H]2C[C@H](C1)c1c(-c3ccccc3F)ccc(=O)n1C2`, the Potency entry is “inactive”. The result for `Cc1nc(-c2ccccc2)cc([C@H]2CN3CC[C@H]2C[C@@H]3CNC2CCOCC2)n1` reads “inactive”. The result for `O=C(c1ccncc1)N1C[C@@H]2C[C@H](C1)c1ccc(C3CCCCC3)c(=O)n1C2` reads “inactive”. The result for `CN(C)C(=O)Oc1ccc2c(=O)c(-c3ccc(Br)cc3)c(C(F)(F)F)oc2c1` reads “inactive”; that for `COc1cc2c(cc1Oc1cccc(N(C)C)c1)NC(=O)C21CCN(Cc2ccccn2)CC1`, “inactive”; that for `C=C[C@H]1CN2CC[C@H]1C[C@@H]2CNCc1ccc(C(F)(F)F)cc1`, “inactive”.

On to `COc1ccc(-c2cc([C@H]3CN4CC[C@H]3C[C@@H]4CNC(=O)C3CCCCC3)n(C)n2)cc1`, for which the Potency result is “inactive”. The result for `COc1ccc(C(=O)NC[C@H]2C[C@@H]3CCN2C[C@@H]3c2cc(-c3ccccc3)nn2C)cc1` reads “inactive”; that for `Cc1ccc(NC(=O)N(Cc2ccc3c(c2)OCO3)C2CCN(Cc3ccccc3)CC2)cc1F`, “inactive”; that for `Cc1ccc(C(=O)NC[C@H]2C[C@@H]3CCN2C[C@@H]3c2cc(-c3ccco3)nc(C)n2)cc1`, 39.8 µM (active). On to `c1ccc(CCN2CCC3(CC2)OCCO3)cc1`, for which the Potency result was “inactive”. The entry for `Cc1ccc(CN2CCC3(CCNCC3)C2)c(O)c1` is “inactive”; for `O=C(NC1CCCCC1)N1C[C@@H]2C[C@H](C1)c1c(-c3ccccc3F)ccc(=O)n1C2` it is “inactive”; for `CCCS(=O)(=O)N1C[C@@H]2C[C@H](C1)c1ccc(-c3ccccc3C)c(=O)n1C2` it is 39.8 µM (active).

Source of the values: PubChem BioAssay AID1347165 (National Center for Advancing Translational Sciences (NCATS), 2019).
